Laboratory results published in PubChem BioAssay AID1963320 (National Center for Advancing Translational Sciences (NCATS), 2024).
Hit rate of the full screen: of about 1,300 compounds, about 560 (43%) were called active. About 39% were inconclusive and are not listed. Calls come from the whole dose curve; as a rule, active = well fitted inhibition curve with a large enough effect; inconclusive = small, poorly fitted or top-dose-only effect; inactive = flat fitted curve, though single readings scatter. So high a share suggests a set chosen from earlier hits. The list is a sample of the results.

What follows are molecules tested against Luciferin 4-monooxygenase (Photinus pyralis) (UniProt P08659) (assay: Firefly luciferase (FLuc-C-HiBiT) enzymatic inhibition screen - Functional assay). Conditions: purified FLuc-C-HiBiT enzyme, luciferin luminescence; series mostly up to 32.7 µM.
Luciferin 4-monooxygenase (Photinus pyralis), sequence (P08659 whole entry, looked up): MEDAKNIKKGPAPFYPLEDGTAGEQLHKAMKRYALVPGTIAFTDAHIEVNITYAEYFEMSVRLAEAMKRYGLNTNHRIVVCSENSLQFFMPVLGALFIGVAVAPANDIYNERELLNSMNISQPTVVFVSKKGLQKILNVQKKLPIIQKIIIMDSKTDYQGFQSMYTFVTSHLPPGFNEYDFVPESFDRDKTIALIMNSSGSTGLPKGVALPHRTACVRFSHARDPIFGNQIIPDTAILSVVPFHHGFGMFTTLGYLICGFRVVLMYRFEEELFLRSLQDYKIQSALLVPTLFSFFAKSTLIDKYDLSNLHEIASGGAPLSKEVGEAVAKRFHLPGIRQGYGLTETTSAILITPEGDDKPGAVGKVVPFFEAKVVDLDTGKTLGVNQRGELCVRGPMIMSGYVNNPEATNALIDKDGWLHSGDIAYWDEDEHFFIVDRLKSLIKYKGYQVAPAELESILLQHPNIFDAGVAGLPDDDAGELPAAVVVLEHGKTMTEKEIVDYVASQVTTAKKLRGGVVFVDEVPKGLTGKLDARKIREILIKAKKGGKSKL
Text: PI: James Inglese Ph.D. National Center for Advancing Translational Sciences (NCATS), National Institute of Health (NIH), Maryland Discovery and optimization of novel protein-binding ligands underlies many of the methods and applications of biology, drug discovery, clinical diagnostics, and environmental toxicology. Assays for detecting the interaction of, for example, a molecule with a macromolecular target also referred to here as the target of interest (TOI) is dependent on a compatible output technology. Depending on the nature and knowledge surrounding the TOI, whether a receptor, enzyme, regulatory subunit or scaffold, or a sequence-defined nucleic acid folded into a complex tertiary structure, assay strategies can vary widely. Here we exploit ligand-biased changes in the structural dynamics of the target protein to control reporter alpha complementation allowing a non-competitive, non-functional, non-separation measure of ligand-target interaction. […] Secondly, we show the specificity and sensitivity of the SDR for the Abelson tyrosine kinase (ABL1) compared to the serine/threonine protein kinase A, using an enriched chemical library of 128 compounds selected, in part, for activity annotated with ABL1 kinase activity using the Pharos database (3). References: (1) A. S. Dixon et al., NanoLuc Complementation Reporter Optimized for Accurate Measurement of Protein Interactions in Cells. ACS Chem Biol 11, 400-408 (2016). […] Chemistry & Biology, 19, 1060 - 1072 (2012). (3) K. J. Kelleher et al., Pharos 2023: an integrated resource for the understudied human proteome. Nucleic Acids Res 51, D1405-D1416 (2023).
1. Reagent. Dispense 4 uL FLuc-C-HiBiT enzyme-buffer solution per well at a final enzyme concentration of 10 nM with or without 10 uM ATP into columns 2-48 of white, solid bottom medium bind 1536-well plates (Greiner Bio-One) by BioRaptr 2. Dispense respective buffer without enzyme at 4 uL/well in column 1 of assay plates. 2. Compounds. Library compounds and PTC124 control added at 23 nL per well, transfer by Pin Tool. 3. Incubation. Incubate enzyme and compounds at room temperature for >30 min, protect from light. 4a. Reagent. (Functional assay) Add 3 uL of D-luciferin substrate at final (KM) concentration of 10 uM/well of assay plates for FLuc enzymatic assay, in the presence of ATP. 5. Incubation. Incubate enzyme and substrate or detection reagent at room temperature for 5-10 min, protect from light. 6a. Detector. Functional assay measured using CCD-based camera (ViewLux) with settings as follows: Exposure, 10 sec; Gain, High; Speed, Slow; Binning, 2X. REFERENCES: Inglese J, Shamu CE and Guy RK, Reporting data from high throughput screening of small molecule libraries, Nature Chemical Biology, 2007, 3(8): 438-441. doi.org/10.1038/nchembio0807-438.
Note: nearly all actives have a fitted effect of over 70% in size.
Potency is the fitted concentration of half-maximal effect.

Compound | Potency
O=C(NCc1ccccc1)C1CCN(C(=O)c2ncn3c2COC(c2ccccc2)C3)CC1 (configuration not stated) | 2210 nM (active)
CCC(CC)c1nn2cc(-c3ccccc3)nc2s1 | 881 nM (active)
CN(CCc1cn[nH]c1)c1ccc(-c2nc(-c3ccccc3F)no2)cn1 | 3130 nM (active)
CCN(c1ncnc2c1cnn2-c1ccc(C)cc1)C1CCCCC1 | 881 nM (active)
Cc1ccc(Cl)cc1-n1ncc2c(N3CCC(C(N)=O)CC3)ncnc21 | inactive
O=C(/C=C/c1ccccc1)Nc1cc(-c2nc3cc(Cl)ccc3o2)ccc1Cl | inactive
Cc1cccc(-c2cccc(NC(=O)C3CCCN(C(=O)CC(F)(F)F)C3)c2)c1 (configuration not stated) | inactive
CC(C)C(=O)Nc1cc(-c2nc3ccccc3s2)ccc1Cl | inactive
COc1ccc(-c2nc3ccccc3s2)cc1NC(=O)COc1ccccc1C | inactive
COc1cccc(-c2nc3ccc(-c4ccc5c(c4)OCO5)cc3o2)c1OC | 2480 nM (active)
Oc1ccc(-c2nc(C3CC3)nc3c2CCN(Cc2cccc(F)c2)CC3)cc1 | inactive
COc1ccc(CC(=O)Nc2ccc(-c3nc4ccccc4s3)c(C)c2)cc1 | inactive
O=C(NCc1ccc(F)c(Cl)c1)C1CCN(C(=O)c2ncn3c2COC(c2ccccc2)C3)CC1 (configuration not stated) | 3510 nM (active)
O=C(Nc1ccccc1)c1nc2c(o1)CCN(Cc1cccc(Cl)c1)CC2 | 10100 nM (active)
COc1ccc(C(=O)Nc2onc3c2CCCC3)cc1 | 1970 nM (active)
OCC1CCCN(c2ncnc3c2cnn3-c2ccccc2)C1 (configuration not stated) | 394 nM (active)
O=C(NCC1CC1)C1CCN(C(=O)c2ncn3c2COC(c2ccccc2)C3)CC1 (configuration not stated) | 7000 nM (active)
Cc1cc(C)n(CCC(=O)N2CCC(Cc3noc(C4CC4)n3)C2)n1 (configuration not stated) | inactive
O=C(Nc1nc2c(s1)CCCC2)c1ccccc1F | 556 nM (active)

Compound | Potency
Cc1ccc(C(=O)Nc2ccc(-c3nc4ccccc4s3)c(O)c2)cc1 | inactive
Cc1ccc(CSc2nc3cccnc3n2Cc2ccc(C(=O)NC3CC3)cc2)cc1 | 394 nM (active)
Fc1ccc(Nc2nc(-c3ccccc3F)no2)cc1 | 9890 nM (active)
Cc1c(NC(=O)C(C)(C)C)cccc1-c1nc2ccccc2s1 | 5560 nM (active)
Cc1nn(-c2ccc(C(C)C)cc2)c(C)c1[C@@H]1C=C[C@@H](NC(=O)CC2(CC(=O)O)CCCC2)C1 | inactive
CCOC(=O)C1CCN(C(=O)c2cccc3c2CCN3C(=O)Nc2ccccc2)CC1 | 1760 nM (active)
O=C(CSc1ccc(F)cc1)Nc1ccccc1-c1nc2ccccc2s1 | inactive
OCCN1CCN(c2nc(N3CCCCC3)c3cnn(-c4ccc(Cl)cc4)c3n2)CC1 | inactive
COc1ccccc1OC1(C(=O)O)CCN(c2ncnc3nc[nH]c23)CC1 | inactive
CC(=O)Nc1ccc(NC(=O)CCCc2nc(-c3ccc(C(C)(C)C)cc3)no2)cc1 | 4950 nM (active)
COc1ccc(-c2ncc3c(n2)OCCN(CC2CC2)C3=O)cc1 | 8050 nM (active)
CN1CCN(C[C@@H]2CN(C(=O)CCCc3ccccc3)C[C@@H]2CO)CC1 | inactive
Cc1ccc(-c2nc(C(=O)N3CCN(c4ccccn4)CC3)no2)cc1 | 7850 nM (active)
Cc1cccc(C(=O)Nc2ccc(-c3nc4ccccc4s3)c(C)c2)c1 | 9890 nM (active)
COc1ccc(C)cc1NC(=O)Nc1cccc(-c2ccc(N3CCCCC3)nn2)c1 | 1110 nM (active)
CC(=O)NC1(C)CN(Cc2ccc(-c3ccc4c(ccn4C)c3)s2)C1 | 2860 nM (active)
O=C([C@@H]1C[C@@H](O)[C@H](O)[C@@H]2NC(=S)N(c3ccc(OC(F)(F)F)cc3)[C@@H]21)N1CCCCC1 | inactive
CCNC(=O)C1C(c2cccc(NC(=O)c3ccc(OC)cc3)c2)OC(=O)N1Cc1ccc(C)cc1 (configuration not stated) | 3940 nM (active)
